These results are taken from PubChem BioAssay (NCI).

About 83,000 compounds went through this panel and 20% of them were active in at least one assay; those are over-represented in the sample as a whole.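 A percent growth of 40 corresponds to 60% growth inhibition; 0 means no net growth; -100 means all cells died. Active threshold: below 10.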 Unmarked numbers belong to inactive results. Calls of active or inactive are those of the source.

The test system of one test is SR leukemia. As to the kind of experiment: NCI-60 one-dose screen, 48 h (100 = growth as untreated, 0 = no growth, -100 = all killed). Particulars: 10 µM unless noted.
Consider `NC(=O)c1ccc[n+](CC(=O)N2CCN(c3cc4c(cc3F)c(=O)c(C(=O)O)cn4C3CC3)CC2)c1`, for which the growth was 32.2%. `COc1ccccc1N1CCN(C(=O)c2ccc3nc(NC(=O)c4ccc(NCCc5ccccc5)c([N+](=O)[O-])c4)sc3c2)CC1`: the growth is 3.74% (active). As to `CN1CCCC1=Nc1ccccc1`, the growth was 91.9%.

On to `COc1ccc(/C(=C\c2ccccc2)C(=O)O)cc1OC`, for which the growth was 108%.

Regarding `Nc1nnc(C(=O)c2cnc3n(c2=O)CCCCC3)s1`, the growth is 107%. `CC(=O)Nc1ccc(S(=O)(=O)NC2CCCCC2)cc1`: the growth was 99%. On the same count and under the same terms, the figure for `CN1CCN(Cc2ccc(NC(=O)c3cncc(C#Cc4cnccc4C(F)(F)F)c3)cc2C(F)(F)F)CC1` is 37.3%; for `CC[C@@]12C=CCN3CC[C@]4(c5cc(NC(=O)COc6cc(OCC(=O)Nc7cc8c(cc7OC)N(C)[C@H]7[C@@](O)(C(=O)OC)[C@H](OC(C)=O)[C@]9(CC)C=CCN%10CC[C@]87[C@@H]%109)cc7oc(-c8ccccc8)cc(=O)c67)c(OC)cc5N(C)[C@@H]4[C@](O)(C(=O)OC)[C@H]1OC(C)=O)[C@H]32` it is 10.6%. On the same count and under the same terms, the figure for `Cc1n[nH]c(C)c1-c1c(C)n[nH]c1C` is -6.74% (active).

With `CC(N)C(=O)NNc1n[nH]c(=S)n1N` (stereo not given), the growth was 103%. Same read-out and setting: the figure for `Cc1ccc(-c2csc(/N=C3\C(=O)Nc4ccccc43)n2)cc1` is -30.2% (active).

In another test the test system is RPMI-8226 leukemia. The description is as above. The following applies: 10 µM unless noted.
Regarding `Cn1c2c(Cl)c(Cl)ccc2c2cc(N)[nH]c(=O)c21`, the growth is 94.9%. Same read-out and setting: to `O=C1Nc2c(ccc(Cl)c2Cl)/C1=C/c1ccccn1` belongs 107%; to `O=C(N/N=C/c1ccc(O)c(O)c1)c1sc2ccccc2c1Cl`, 16.6%; to `O=C1/C(=C/c2ccc(O)cc2)COc2ccc(-c3ccccc3)cc21`, -29.7% (active). For `Cc1cc2cc3cc(C)c(N)cc3[n+](C)c2cc1N`, the growth is -1.31% (active). Same read-out and setting: to `COc1cccc(/C=C2\COc3ccc(-c4ccccc4)cc3C2=O)c1` belongs -31.4% (active); to `COc1nccnn1`, 70.1%.

In the case of `Cc1ccc(S(=O)(=O)Nc2ccc(Cl)cc2)cc1`, the growth is 101%. On the same count and under the same terms, to `Cc1c(C2=CCCCC2)c2ccccn2c1C(=O)c1cccc(S(=O)(=O)N2CCOCC2)c1` belongs 46.9%. In the case of `O=C1Nc2ccccc2/C1=C\c1cccc(/C=C2/C(=O)Nc3ccccc32)n1`, the growth was -48.7% (active). On the same count and under the same terms, to `CCN(CCNc1cc(OC)cc2cccnc12)CCc1ccccc1` belongs 81.6%; to `NC(=S)N/N=C(/c1ccccc1)c1ccccc1N`, 72.6%. The same measure, in the same setting: to `COc1ccc(/C=N/NC(=O)c2cccc3cc[nH]c23)cc1O` belongs -19.4% (active). The same measure, in the same setting: the figure for `Nc1nnc2cc(Cl)ccc2n1` is 68.9%.

In the case of `CC1=CC2(C)/C=C(C)/C=C\CC(O)/C=C3/C=CC(=C4C(=O)OC2(CC1C)C4=O)OC3` (stereo not given), the growth is -23.8% (active).

The next test has as its system OVCAR-8 ovarian. Described as above. Particulars: 10 µM unless noted.
Consider `Cn1c2c(Cl)c(Cl)ccc2c2cc(N)[nH]c(=O)c21`, for which the growth is 73.7%. Still for that read-out and setting: the figure for `O=C1Nc2c(ccc(Cl)c2Cl)/C1=C/c1ccccn1` is 81%; for `O=C(N/N=C/c1ccc(O)c(O)c1)c1sc2ccccc2c1Cl` it is 90.4%. Same read-out and setting: the figure for `COc1ccccc1C(C[N+](=O)[O-])c1c(-c2ccccc2)[nH]c2cc(C)ccc12` (stereo not given) is 75.3%.

As to `O=C1/C(=C/c2ccc(O)cc2)COc2ccc(-c3ccccc3)cc21`, the growth is 71.9%. The same measure, in the same setting: to `Cc1cc2cc3cc(C)c(N)cc3[n+](C)c2cc1N` belongs 1.23% (active); to `c1ccc(Cn2nc3c(c2-c2ccccc2)-c2oncc2CC3)cc1`, 86.8%; to `COc1ccc(-c2cnc(N)nc2-c2ccc(OC)cc2O)cc1`, 89.5%. Turning to `COc1cccc(/C=C2\COc3ccc(-c4ccccc4)cc3C2=O)c1`, the growth was 3.02% (active).

For the molecule `c1ccc(-c2nn(-c3ccccc3)[n+](-c3ccccc3-c3ccccc3)n2)cc1`, the growth is -32.8% (active).

For `CCOC(=O)c1c(C)nc2c(c1N)C(=O)C(=O)N2Cc1ccc(C(F)(F)F)cc1`, the growth was 63.3%. Same read-out and setting: the figure for `COc1cc2nc(-c3ccc(C(F)(F)F)cc3)cc(OCCN3CCC(O)CC3)c2cc1OC` is 80%; for `NC(=O)c1cccc(-n2ccc3cc(NC(=O)Nc4cc(C(F)(F)F)cc(C(F)(F)F)c4)ccc32)n1` it is 37.2%; for `CN1CCN(CC#CCNC(=O)[C@]23CCC(C)(C)C[C@H]2C2=CC[C@@H]4[C@@]5(C)Cc6c([nH]c7ccccc67)C(C)(C)[C@@H]5CC[C@@]4(C)[C@]2(C)CC3)CC1` it is 77%. The same measure, in the same setting: the figure for `COc1nccnn1` is 111%. Same read-out and setting: the figure for `Cc1ccc(S(=O)(=O)Nc2ccc(Cl)cc2)cc1` is 102%; for `O=C(Nc1nc2ccc(C(=O)N3CCN(c4ccc(Cl)c(Cl)c4)CC3)cc2s1)c1ccc(NCCc2ccccc2)c([N+](=O)[O-])c1` it is 97.3%.

For `Cc1c(C2=CCCCC2)c2ccccn2c1C(=O)c1cccc(S(=O)(=O)N2CCOCC2)c1`, the growth is 94.9%. The same measure, in the same setting: to `O=C1Nc2ccccc2/C1=C\c1cccc(/C=C2/C(=O)Nc3ccccc32)n1` belongs -6.07% (active). Turning to `NC(=O)c1ccc[n+](CC(=O)N2CCN(c3cc4c(cc3F)c(=O)c(C(=O)O)cn4C3CC3)CC2)c1`, the growth was 92.8%. With `CCN(CCNc1cc(OC)cc2cccnc12)CCc1ccccc1`, the growth is 85.2%. For `COc1ccccc1N1CCN(C(=O)c2ccc3nc(NC(=O)c4ccc(NCCc5ccccc5)c([N+](=O)[O-])c4)sc3c2)CC1`, the growth is 81.6%. Still for that read-out and setting: to `CN1CCCC1=Nc1ccccc1` belongs 105%.

Turning to `NC(=S)N/N=C(/c1ccccc1)c1ccccc1N`, the growth was 64.7%. Consider `COc1ccc(/C=N/NC(=O)c2cccc3cc[nH]c23)cc1O`, for which the growth is 48.8%. Same read-out and setting: to `Nc1nnc(C(=O)c2cnc3n(c2=O)CCCCC3)s1` belongs 105%; to `Nc1nnc2cc(Cl)ccc2n1`, 105%.

Take `CC(=O)Nc1ccc(S(=O)(=O)NC2CCCCC2)cc1`: the growth is 101%. As for `CC1=CC2(C)/C=C(C)/C=C\CC(O)/C=C3/C=CC(=C4C(=O)OC2(CC1C)C4=O)OC3` (stereo not given), the growth is 0.804% (active). Still for that read-out and setting: the figure for `CN1CCN(Cc2ccc(NC(=O)c3cncc(C#Cc4cnccc4C(F)(F)F)c3)cc2C(F)(F)F)CC1` is 92.2%; for `CC[C@@]12C=CCN3CC[C@]4(c5cc(NC(=O)COc6cc(OCC(=O)Nc7cc8c(cc7OC)N(C)[C@H]7[C@@](O)(C(=O)OC)[C@H](OC(C)=O)[C@]9(CC)C=CCN%10CC[C@]87[C@@H]%109)cc7oc(-c8ccccc8)cc(=O)c67)c(OC)cc5N(C)[C@@H]4[C@](O)(C(=O)OC)[C@H]1OC(C)=O)[C@H]32` it is 28.8%.

For the molecule `Cc1n[nH]c(C)c1-c1c(C)n[nH]c1C`, the growth is 12.4%. `CC(N)C(=O)NNc1n[nH]c(=S)n1N` (stereo not given): the growth is 100%. Take `Cc1ccc(-c2csc(/N=C3\C(=O)Nc4ccccc43)n2)cc1`: the growth was 16.3%.
